# The full list was thinned out, with hits kept by preference.
# miR122 inh = miR-122 sensor activation; Huh7 psiCHECK-miR122 Renilla luciferase sensor, 48 h; activation, % at 12.5 µM; hit rate 0.14% among 340,000; AID 623901;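 active means mean activation of 30% or more, with every replicate also reaching 30%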;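 further: 0% = median of neutral control wells and 100% = median of positive control wells; higher luciferase signal means stronger suppression of miR-122 activity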
# * marks the source's active call; other numbers are inactive results.
SMILES,miR122 inh
C[C@H]1CN([C@@H](C)CO)S(=O)(=O)c2ccc(C#Cc3ccccc3)cc2O[C@@H]1CN(C)C(=O)Nc1ccc2c(c1)OCO2,-51
Cc1oc(-c2ccc(Cl)cc2)nc1CN1CCCC(C(=O)NCc2ccco2)C1 (configuration not stated),39*
Cc1c(Cl)sn(-c2ccc(Cl)cc2)c1=O,70*
COC(=O)C[C@H]1CC[C@@H]2[C@@H](COc3ccc(NC(=O)c4cnccn4)cc3C(=O)N2C)O1,37*
COc1ccc(OC)c(S(=O)(=O)Nc2ccc(C(C)=O)cc2)c1,-100
COCC(=O)N(C)C[C@H]1Oc2ncc(/C=C/c3ccccc3)cc2C(=O)N([C@H](C)CO)C[C@@H]1C,4
COCC(=O)N(C)C[C@H]1Oc2cc(C#CC3CC3)ccc2S(=O)(=O)N([C@H](C)CO)C[C@@H]1C,-2
C/C=C/c1ccc2c(c1)O[C@H](CN(C)C(=O)c1ccc3c(c1)OCO3)[C@@H](C)CN([C@@H](C)CO)S2(=O)=O,-14
C[C@@H]1CN([C@H](C)CO)S(=O)(=O)c2ccc(C#C[C@@H](C)O)cc2O[C@@H]1CN(C)C(=O)c1ccncc1,8
C[C@H]1CN([C@@H](C)CO)S(=O)(=O)c2ccc(C#CC3CCCC3)cc2O[C@H]1CN(C)CC1CC1,0
COc1ccc(S(=O)(=O)N(C)C[C@@H]2Oc3ncc(-c4cccc(F)c4)cc3C(=O)N([C@H](C)CO)C[C@@H]2C)cc1,-6
CCC(=O)N(C)C[C@H]1Oc2ncc(C#CC3(O)CCCC3)cc2C(=O)N([C@H](C)CO)C[C@H]1C,3
Cc1ccccc1NC(=O)Nc1ccc2c(c1)C(=O)N(C)[C@H]1CC[C@H](CC(=O)NCC3CC3)O[C@H]1CO2,-228
C[C@@H]1CN([C@@H](C)CO)C(=O)c2cc(C3=CCCCC3)cnc2O[C@@H]1CN(C)Cc1ccccc1C(=O)O,4
COc1cccc(NC(=O)N(C)C[C@@H]2Oc3ncc(C#Cc4ccncc4)cc3C(=O)N([C@@H](C)CO)C[C@H]2C)c1,33*
C[C@@H]1CN([C@@H](C)CO)S(=O)(=O)c2ccc(-c3ccc(C(=O)N(C)C)cc3)cc2O[C@@H]1CN(C)C(=O)C1CCC1,40*
N#CCc1c(C#N)c(N)nc(N2CCN(S(=O)(=O)c3ccccc3)CC2)c1C#N,36*
COCC(=O)N(C)C[C@H]1Oc2ncc(C#Cc3ccncc3)cc2C(=O)N([C@@H](C)CO)C[C@H]1C,-9
C/C=C/c1ccc2c(c1)O[C@H](CN(C)C(=O)c1cccnc1)[C@H](C)CN([C@H](C)CO)S2(=O)=O,-5
C[C@@H]1CN([C@@H](C)CO)S(=O)(=O)c2ccc(-c3ccc(C(=O)N(C)C)cc3)cc2O[C@H]1CN(C)C(=O)C1CCOCC1,-11
CCC(=O)N(C)C[C@H]1Oc2cc(C#C[C@@H](C)O)ccc2S(=O)(=O)N([C@@H](C)CO)C[C@@H]1C,7
C[C@@H]1CN([C@@H](C)CO)S(=O)(=O)c2ccc(C3=CCCCC3)cc2O[C@@H]1CN(C)C(=O)Cc1ccncc1,48*
COc1cccc(Nc2nc(NCC3CCCO3)c3ccccc3n2)c1 (configuration not stated),51*
COc1cccc(C(=O)Nc2ccc(C(=O)O)cc2)c1,-113
CN1C(=O)c2cc(NC(=O)NCc3ccccc3)ccc2OC[C@@H]2O[C@@H](CC(=O)NCC3CCCCC3)CC[C@@H]21,-120
SMILES,miR122 inh
O=C(NC[C@@H]1[C@H](c2ccccc2)[C@@H](CO)N1C(=O)C1CC1)NC1CCCC1,-108
CC(C)C#Cc1ccc2c(c1)O[C@@H](CN(C)CC1CCCC1)[C@H](C)CN([C@H](C)CO)S2(=O)=O,-2
C[C@@H](O)C#Cc1ccc2c(c1)O[C@H](CN(C)C)[C@@H](C)CN([C@@H](C)CO)S2(=O)=O,3
Cc1ccc(-c2ccc3c(c2)O[C@H](CN(C)Cc2cccc(C(=O)O)c2)[C@@H](C)CN([C@H](C)CO)S3(=O)=O)cc1,-16
CCCNC(=O)N(C)C[C@@H]1Oc2cc(C#Cc3cccc(F)c3)ccc2S(=O)(=O)N([C@H](C)CO)C[C@H]1C,-4
C[C@H]1CN([C@@H](C)CO)C(=O)c2cc(C#Cc3ccccn3)cnc2O[C@H]1CN(C)Cc1cccnc1,-1
COc1cccc(S(=O)(=O)N(C)C[C@@H]2Oc3ncc(C#CCC(C)C)cc3C(=O)N([C@@H](C)CO)C[C@H]2C)c1,4
CCC(=O)Nc1ccc2c(c1)OC[C@H](C)N(C(=O)c1ccccc1F)C[C@H](C)[C@@H](OC)CN(C)C2=O,2
C[C@@H]1CN([C@@H](C)CO)C(=O)c2cc(C3=CCCCC3)cnc2O[C@H]1CN(C)C(=O)Cc1ccccc1,-5
COc1ccc(C#Cc2cnc3c(c2)C(=O)N([C@@H](C)CO)C[C@H](C)[C@@H](CN(C)CC2CCCC2)O3)cc1,-6
Cc1ccc(NC(=O)CN(C)C(=O)Cn2ncc(Cl)c(Cl)c2=O)cc1,71*
CCCC(=O)OCCNc1cc(Sc2nccn2C)c2nonc2c1[N+](=O)[O-],62*
C[C@@H]1CN([C@H](C)CO)S(=O)(=O)c2ccc(C3=CCCCC3)cc2O[C@@H]1CN(C)C(=O)CC1CC1,-1
CCC(=O)Nc1ccc2c(c1)OC[C@H](C)NC[C@@H](C)[C@@H](OC)CN(C)C2=O,-7
C[C@H]1CN([C@@H](C)CO)C(=O)c2cc(C#CC3(O)CCCC3)cnc2O[C@H]1CN(C)S(=O)(=O)c1ccccc1,-4
Cc1noc(C)c1NC(=O)N(C)C[C@H]1Oc2ncc(C#CCC(C)C)cc2C(=O)N([C@H](C)CO)C[C@H]1C,1
C[C@@H]1CN([C@H](C)CO)C(=O)c2cc(/C=C/c3ccccc3)cnc2O[C@@H]1CN(C)Cc1cccc(C(=O)O)c1,7
CCOc1ccc(S(=O)(=O)Nc2cc(C)ccn2)c2ccccc12,-237
C[C@@H]1CN([C@H](C)CO)S(=O)(=O)c2ccc(C#CC3CC3)cc2O[C@@H]1CN(C)C(=O)c1cccc(F)c1,44*
CCC(=O)N(C)C[C@H]1Oc2ncc(C#CC3(O)CCCC3)cc2C(=O)N([C@H](C)CO)C[C@@H]1C,-6
CO[C@@H]1CN(C)C(=O)c2cc(NC(=O)NC(C)C)ccc2OC[C@H](C)N(C(=O)NC(C)C)C[C@@H]1C,-3
CCC(=O)N(C)C[C@H]1Oc2cc(C#C[C@H](C)O)ccc2S(=O)(=O)N([C@@H](C)CO)C[C@H]1C,7
N=c1c2c(-c3ccccc3)c(-c3ccccc3)n(Cc3ccccc3)c2ncn1CCO,40*
C[C@@H]1CN([C@@H](C)CO)C(=O)c2cc(-c3cccc(F)c3)cnc2O[C@@H]1CN(C)C(=O)c1cccc(F)c1,5
COc1cccc(-c2cnc3c(c2)C(=O)N([C@H](C)CO)C[C@H](C)[C@H](CN(C)C(=O)CC2CC2)O3)c1,-16
COc1cccc(-c2cnc3c(c2)C(=O)N([C@@H](C)CO)C[C@H](C)[C@H](CN(C)Cc2ccccc2)O3)c1,-11
COc1cccc(-c2cnc3c(c2)C(=O)N([C@@H](C)CO)C[C@H](C)[C@H](CN(C)C(=O)Nc2ccccc2F)O3)c1,-9
COc1ccc(NC(=O)N(C)C[C@@H]2Oc3ncc(-c4cc5ccccc5o4)cc3C(=O)N([C@H](C)CO)C[C@@H]2C)cc1,8
C=CCNC(=S)NNC(=O)Cn1c(-c2ccccc2)cc(=O)n2ncnc12,34*
